CF NFkB block: blocks PAF-induced NF-kB reporter in cystic fibrosis cells; KKLEB NF-kB-GFP reporter, GFP fluorescence overnight; hit rate 0.86% among 360,000; inhibition, % at 5 µM;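 active = at least 50% inhibition at 5 µM, scaled per plate between neutral and stimulator controls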;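 also: PAF is a Pseudomonas aeruginosa culture filtrate used as stimulus; plate controls were PAF-stimulated DMSO wells for no effect and unstimulated DMSO wells for full effect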
TROY NFkB inh: blocks TROY-dependent signaling in reporter cells; Q293 LMP1-TROYcd NF-kB luciferase reporter, 4 h; inhibition, % at 10 µM; hit rate 0.98% among 360,000;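 active = compounds whose plate-normalised and pattern-corrected inhibition of the luciferase reporter signal at the single screening dose is 50% or more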
Peg3 promoter: Peg3 promoter activity inhibition; hit rate 1.7% among 360,000; inhibition, % at 20 µM; HeLa PEG-Prom luciferase reporter, luminescence, overnight;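 active = inhibition of at least 50% at 20 µM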
TWEAK-Fn14 inh: blocks TWEAK-Fn14 interaction in a reporter cell assay | AID 1159606 | hit rate 2% among 360,000 | inhibition, % at 10 µM | TWEAK-stimulated Fn14 reporter cells, luciferase luminescence, 8 h; in the data active = inhibition above about 50%
KKLEB tox: reduces viability of KKLEB cystic fibrosis airway cells; hit rate 0.36% among 360,000; AID 602141; KKLEB CF airway cells viability, ATPlite luminescence, overnight; hits give low values; cells stimulated with P. aeruginosa culture filtrate; activity change (cytotoxicity), % at 5 µM;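 active = corrected activity change at or below -50% at 5 µM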
HIF-2a block: blocks HIF-2a reporter activity; 786-0 RCC cells HIF-2a reporter, luciferase luminescence, overnight; inhibition, % at 18.8 µM; hit rate 0.72% among 360,000;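 active = inhibition of the luminescence signal of 40% or more relative to plate controls, in a single-dose primary screen at 18.75 µM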
An asterisk follows results filed as active; nt = no result given. Shown are actives, neighbours in structure and some others; about 3.9% of the full set was active somewhere.

SMILES | CF NFkB block | TROY NFkB inh | Peg3 promoter | TWEAK-Fn14 inh | KKLEB tox | HIF-2a block
COc1ccc2c(c1)C(=O)N(c1ccccc1)C(=O)C2 | -15.8 | -10.5 | -4.4 | -4.1 | -2.8 | 1.2
CC(=O)N1c2ccccc2S(=O)(=O)c2ccccc21 | 4.9 | -13.3 | 13.8 | -2.2 | 8.9 | -2.8
O=C1C(C=Nc2ccccc2)=C(O)c2ccccc21 | -21.9 | 52.5* | -191.6 | 60.8* | -11.5 | -237.7
CC(=O)SCC(=O)N=c1sc2cc(F)ccc2n1C | 20.8 | -11.6 | -10.6 | 14.4 | -10.0 | 13.1
COCCn1c(C)nc2oc3ccc(Br)cc3c(=O)c2c1=O | -27.4 | -24.2 | -25.0 | -18.3 | 3.9 | -22.4
Cc1cccc(C)c1NC(=O)COc1ccc2c(C)c(Cc3ccccc3)c(=O)oc2c1 | 2.8 | 25.7 | 23.6 | 5.6 | -8.3 | 9.6
COc1ccc(S(=O)(=O)N2CCCCC2C)cc1 (configuration not stated) | -0.6 | -3.9 | 9.6 | 10.5 | 12.4 | 19.1
CCn1ccnc1CN(C)Cc1cn(-c2ccc(C)cc2)nc1-c1ccc(F)cc1 | 8.0 | 9.4 | -14.3 | -5.2 | -11.6 | -19.8
COc1ccc(S(=O)(=O)N2CCOCC2)cc1NC(=O)CSc1nc(C)c(C)c(C)n1 | -10.4 | 4.4 | 2.1 | -0.9 | -10.0 | 19.5
CCc1ccn2cc(-c3cc(-c4ccccc4)no3)nc2c1 | -27.1 | 86.8* | 73.3* | 105.7* | -51.9* | 63.9*
COc1cc(CNCCO)cc(Cl)c1OCc1ccc(Cl)cc1Cl | 12.7 | 0.0 | 104.7* | -11.9 | -14.4 | 4.6
Cc1ccc(S(=O)(=O)N2CCN(c3ccnc4cc(Cl)ccc34)CC2)cc1 | 17.3 | 30.8 | 7.3 | 50.6* | 2.5 | 17.5
CCN(Cc1ccc2c(c1)OCCO2)C(=O)CSc1nc(C)nc2sc(C)c(C)c12 | 8.4 | 57.6* | 36.9 | 11.4 | -23.5 | 10.8
CC(C)/C=C(/C(=O)c1ccc(Cl)cc1Cl)n1cncn1 | 31.1 | 1.1 | 3.3 | 61.5* | -0.3 | 18.1
Cc1cc(=O)n2c(-c3ccc(Cl)cc3)csc2n1 | 1.4 | -20.9 | 6.3 | -9.1 | 1.8 | 6.7
CC1CCCCN1C(=O)c1ccc(COc2ccc([N+](=O)[O-])cc2)o1 (configuration not stated) | 1.3 | 2.7 | 20.2 | -18.5 | -1.2 | -4.9
COCCN(CCOC)S(=O)(=O)c1ccc(C(=O)Nc2nnc(C3CC3)o2)cc1 | 9.7 | -9.9 | 0.5 | 66.7* | -0.8 | 4.0
Cc1nc2ccccn2c1C(=O)Nc1ccc2c(c1)OCCO2 | 8.6 | 67.5* | -173.1 | 85.0* | -7.5 | 0.9
N#C/C(=C/c1ccc(Sc2nc3ccccc3[nH]2)o1)c1cccc(Br)c1 | 8.9 | 67.5* | 30.8 | 39.4 | -4.4 | -25.0
CCN(CC)Cc1c(O)ccc2occ(C(=O)c3ccc(OC)cc3)c12 | -5.3 | -3.9 | 4.0 | -17.0 | 3.8 | 28.7
COc1ccc(-c2nc3ccccn3c2NCc2ccc3c(c2)OCO3)cc1 | 4.0 | -53.3 | -161.6 | -7.3 | -8.9 | -174.5
OC(CN1CCCCC1)Cn1c2ccc(Cl)cc2c2cc(Cl)ccc21 (configuration not stated) | 27.9 | -34.6 | 103.9* | -34.5 | -13.9 | 7.1
C/C=C(/C)C(=O)O[C@@H]1c2cc3c(c(OC)c2-c2c(cc(OC)c(OC)c2OC)[C@@H](OC(C)=O)[C@@H](C)[C@H]1C)OCO3 | -12.9 | 3.7 | -7.1 | -3.4 | -2.5 | 9.8
Cc1ccccc1C(=O)Nc1ccc2c(c1)OCCO2 | 11.9 | -12.2 | -56.1 | 57.8* | 0.2 | -47.5
N#Cc1ccsc1NC(=O)CSc1nnc(NC2CC2)s1 | -27.3 | 13.8 | 18.1 | -37.7 | -3.9 | 3.1
SMILES | CF NFkB block | TROY NFkB inh | Peg3 promoter | TWEAK-Fn14 inh | KKLEB tox | HIF-2a block
COc1ccc(-c2nnc3sc(CCN4C(=O)c5ccccc5C4=O)nn23)cc1 | -20.2 | 5.3 | -2.9 | -38.0 | -9.4 | 2.0
CN(C)CCNc1ccc(CO)c2sc3ccc(O)cc3c(=O)c12 | -188.6 | -52.5 | 100.0* | -89.8 | 8.3 | 49.8*
CC1(C(=O)NS(=O)(=O)c2cccc(Cl)c2)CCN1C(=O)Cc1cccs1 (configuration not stated) | 3.4 | -24.1 | -5.8 | -10.3 | 1.5 | -6.7
COc1ccc(-c2nc(CN(CC3CCC(=O)N3)C(C)C)c(C)o2)c(C)c1C (configuration not stated) | 12.1 | -0.8 | 11.6 | -17.6 | -3.5 | 16.6
COC(=O)c1ccc2nc(C)cc(Nc3ccccc3C)c2c1 | -21.0 | -6.0 | 1.4 | -13.2 | -9.7 | -4.0
COc1cccc(NC(=O)N2CCc3nc(NCc4cccc(Oc5ccccc5)c4)ncc3C2)c1 | 18.9 | 17.8 | -0.2 | 54.3* | -0.1 | -18.1
CCN(CC)CCCNC(=O)c1ccc2c(Cl)c3c(nc2c1)CCCC3 | 3.4 | -12.6 | 61.2* | -50.2 | 3.5 | 22.3
Cc1ccc(S(=O)(=O)NCCC(=O)NC2CCCCC2C)cc1 (configuration not stated) | 16.5 | 3.3 | 18.0 | -7.5 | -3.4 | 7.1
O=C(c1cnn2c(C(F)(F)F)cc(-c3ccc(F)cc3)nc12)N1CCc2ccccc2C1 | 1.6 | 12.3 | 13.8 | 1.8 | -20.8 | 17.3
BrC(=C\c1ccccc1)/C=N/Nc1ccc2nncn2n1 | -4.7 | -34.1 | -43.9 | -12.2 | 2.8 | -96.1
COC(=O)c1ccc(NC(=O)c2cccc(N3C(=O)C4C5C=CC(C6CC56)C4C3=O)c2)cc1 (configuration not stated) | -33.3 | 54.6* | 49.6 | 85.3* | 27.2 | 10.8
O=[N+]([O-])c1ccc(NC(c2ccccc2)c2ccc3cccnc3c2O)cc1 (configuration not stated) | 7.6 | -0.5 | 57.7* | 4.4 | -19.1 | 20.5
CCCc1cnc(Nc2nc(C(N)Cc3ccc(C(F)(F)F)cc3)cs2)nc1 (configuration not stated) | 17.3 | 3.0 | 96.5* | -17.0 | -7.3 | 26.9
COc1ccc(OC)c(NC(=O)c2cccc(N3C(=O)C4C5C=CC(C6CC56)C4C3=O)c2)c1 (configuration not stated) | 5.7 | 24.8 | 30.4 | 52.6* | -8.0 | 1.9
O=C(CN(c1ccc(Br)cc1)S(=O)(=O)c1ccc(Cl)c([N+](=O)[O-])c1)NCCc1ccccc1 | -26.7 | 10.1 | 65.2* | -19.1 | -7.7 | 19.6
O=C(NCCC1=CCCCC1)C1CCN(C(=O)Nc2ccccc2)CC1 | -3.5 | -3.1 | 1.4 | 110.0* | 3.6 | 6.6
CC1CCN(C(=O)c2cc(-c3ccc4c(c3)OCO4)on2)CC1 | 20.7 | -24.3 | -287.0 | 53.5* | -7.8 | -145.0
Cc1ccc(N(C)S(=O)(=O)c2cccc(C(=O)Nc3nc4ccccc4[nH]3)c2)cc1 | 8.0 | 31.9 | 18.6 | 54.2* | -12.0 | -57.8
CSCCC(NC(=O)COc1ccccc1)C(=O)N1CCN(C(C)=O)CC1 (configuration not stated) | -1.8 | -14.6 | -3.2 | -4.3 | 0.3 | 8.0
COc1ccc(/C=C2\SC(=Nc3ccccc3OC)NC2=O)cc1 | 56.5* | 8.1 | 24.1 | 23.6 | -8.3 | -51.2
O=C(c1cc(-c2ccc3c(c2)OCO3)on1)N1CCN(c2ccccc2)CC1 | 10.4 | 65.0* | -298.4 | 21.8 | -5.5 | -259.6
Cc1cccc(NC(=O)CCNC(=O)c2ccc(Br)cc2)c1 | -3.9 | -37.2 | -174.7 | -16.4 | -0.1 | -179.2

Assay outcomes: PubChem BioAssay, Sanford-Burnham Center for Chemical Genomics
